Data on 40 compounds can be found in PubChem BioAssay (NCATS).

Records with an inconclusive call do not appear. Where a call stands in place of a potency, no number is given. The source made the active and inactive calls. The call rests on the fitted dose curve; in most records, active means well fitted inhibition curve with a large enough effect; inconclusive means small, poorly fitted or top-dose-only effect; inactive means flat fitted curve, though single readings scatter.

Ubiquitin carboxyl-terminal hydrolase 1 (Homo sapiens), sequence (O94782 whole entry, looked up): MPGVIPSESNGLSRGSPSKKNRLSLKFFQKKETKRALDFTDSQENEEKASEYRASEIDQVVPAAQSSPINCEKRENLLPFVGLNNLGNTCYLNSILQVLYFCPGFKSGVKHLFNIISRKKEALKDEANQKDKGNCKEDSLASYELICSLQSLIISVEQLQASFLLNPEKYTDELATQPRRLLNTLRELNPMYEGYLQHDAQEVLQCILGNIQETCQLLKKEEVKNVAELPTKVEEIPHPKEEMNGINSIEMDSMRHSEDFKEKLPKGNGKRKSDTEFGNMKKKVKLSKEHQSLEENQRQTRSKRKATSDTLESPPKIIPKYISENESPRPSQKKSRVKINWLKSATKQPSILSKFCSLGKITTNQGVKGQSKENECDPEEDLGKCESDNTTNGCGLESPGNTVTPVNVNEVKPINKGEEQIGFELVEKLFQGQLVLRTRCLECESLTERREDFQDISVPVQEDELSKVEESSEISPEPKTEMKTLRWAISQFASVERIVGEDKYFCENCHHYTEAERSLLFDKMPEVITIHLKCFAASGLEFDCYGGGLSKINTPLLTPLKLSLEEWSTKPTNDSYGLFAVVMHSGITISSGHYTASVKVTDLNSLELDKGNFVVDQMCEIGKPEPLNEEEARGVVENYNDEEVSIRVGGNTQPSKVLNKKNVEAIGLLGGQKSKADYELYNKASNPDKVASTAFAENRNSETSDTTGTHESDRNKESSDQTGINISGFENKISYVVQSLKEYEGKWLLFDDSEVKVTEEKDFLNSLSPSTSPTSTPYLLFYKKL

For the assay, the target named is Ubiquitin carboxyl-terminal hydrolase 1 (Homo sapiens) (UniProt O94782). The experiment in a line: Inhibitors of USP1/UAF1: Pilot qHTS (AID 504865).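 Further: rhodamine fluorescence freed from ubiquitin-rhodamine substrate followed over time; top concentration of the series differs between compounds; nearly all actives have a fitted effect of over 35% in size.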 Conditions: purified USP1/UAF1, Ub-rhodamine cleavage fluorescence; series mostly up to 114 µM. From the text:
Deubiquitinating enzymes (DUBs) are a class of enzymes that can cleave isopeptide bond formed between the C-terminal carboxylate of ubiquitin and a lysine side-chain amino group on the target protein. Among them, ubiquitin specific proteases (USPs) constitute the largest DUB family. Human USPs are emerging as promising targets for pharmacological intervention because of their connection to a number of human diseases, including prostate, colon and breast cancer (1, 2), pediatric acute lymphoblastic leukemia (3), and familial cylindromatosis (4). The advantage of inhibiting USPs lies in the potential specificity of therapeutic intervention that can lead to better efficacy and reduce nonspecific side effects.
In a collaboration between the University of Delaware and the NIH Chemical Genomics Center, a high-throughput screen assay was developed to screen for USP1/UAF1 inhibitors. This miniaturized assay has a fluorescent read-out and is used to screen the NIH Molecular Libraries Small Molecule Repository (MLSMR) in order to identify a small molecule that inhibits USP1.
NIH Chemical Genomics Center [NCGC]
NIH Molecular Libraries Probe Centers Network [MLPCN]
Assay Submitter (PI): Zhihao Zhuang, University of Delaware
1. Priolo, C., et al. (2006) The isopeptidase USP2a protects human prostate cancer from apoptosis. Cancer Res 66, 8625-8632
2. Popov, N., et al. (2007) The ubiquitin-specific protease USP28 is required for MYC stability. Nat Cell Biol 9, 765-774
3. De Pitta, C., et al. (2005) A leukemia-enriched cDNA microarray platform identifies new transcripts with relevance to the biology of pediatric acute lymphoblastic leukemia. Haematologica 90, 890-898
4. Kovalenko, A., et al. (2003) The tumour suppressor CYLD negatively regulates NF-kappaB signalling by deubiquitination. Nature 424, 801-805
3 microliters of reagents (buffer in columns 3 and 4 as negative control and 1nM USP1/UAF1 complex in columns 1, 2, and 5-48) are dispensed into Greiner black solid bottom 1536-well assay plates. Compounds are then transferred via Kalypsys pin tool equipped with 1536-pin array (10nl slotted pins, V&P Scientific, San Diego, CA). Following an incubation step of 15 min at room temperature, 1ul of Ub-Rho substrate (150nM final concentration) is added to initiate the reaction. The plates are immediately centrifuged at 1000 rpm for 15 seconds, and subsequently transferred to a ViewLux high-throughput CCD imager (PerkinElmer) wherein kinetic measurements of fluorescence are acquired using 480 nm excitation/540 nm emission filter set (6 reads every 60 seconds, see Table 1). All reagents are diluted in an assay buffer consisting of 50mM HEPES (pH 7.8), 0.5mM EDTA, 0.1 mg/ml BSA, 1mM TCEP, and 0.01% Tween-20.
For `NC1=NCC2c3ccccc3Cc3ccccc3N12` (stereo not given), the Potency entry was “inactive”.
Turning to `OCCN1CCN(CCCN2c3ccccc3C=Cc3ccccc32)CC1`, the Potency entry was “inactive”.
In the case of `Cc1nc2c([nH]1)c(=O)n(C)c(=O)n2Cc1ccco1` it was “inactive”; in that of `CCN(CC)CCNC(=O)c1ccc(NC(C)=O)cc1`, “inactive”.
Next, `CCCN(CCC)CCc1cccc2c1CC(=O)N2`: “inactive”; `COC(=O)[C@@H](N)Cc1ccc(O)c(O)c1`: “inactive”.
Next, `CN/C(=C\[N+](=O)[O-])NCCSCc1ccc(CN(C)C)o1`: “inactive”; `CCCCCN(CCCCC)C(=O)C(CCC(=O)O)NC(=O)c1ccc(Cl)c(Cl)c1` (stereo not given): “inactive”; `c1cc(CN2CCCCC2)cc(OCCCNc2nc3ccccc3s2)c1`: “inactive”.
As to `COc1cc(Cc2cnc(N)nc2N)cc(OC)c1OC`, the Potency result is “inactive”.
Next, `O=C(CCNNC(=O)c1ccncc1)NCc1ccccc1`: “inactive”; `CCN(CC)CCCN(c1ccccc1)C1Cc2ccccc2C1`: “inactive”.
Next, `CNCCCN1c2ccccc2CCc2ccccc21`: “inactive”; `COc1ccc([C@@H]2Sc3ccccc3N(CCN(C)C)C(=O)[C@@H]2OC(C)=O)cc1`: “inactive”.
In the case of `c1ccc2c(c1)CCCC2C1=NCCN1` (stereo not given) it was “inactive”; in that of `O=C(O)CCCCCCCC(=O)O`, “inactive”.
Consider `C#CCN(C)CCCOc1ccc(Cl)cc1Cl`, for which the Potency result was “inactive”.
In the case of `CC(=O)[C@@]1(O)CC[C@H]2[C@@H]3CCC4=CC(=O)CC[C@]4(C)[C@H]3CC[C@@]21C` it was “inactive”.
As for `Cc1ccc(/C(=C\CN2CCCC2)c2ccccn2)cc1`, the Potency result is “inactive”.
In the case of `CC(C(=O)O)c1ccc(CC2CCCC2=O)cc1` (stereo not given) it was “inactive”.
Next, `CN1C(=O)CC[C@H]1c1cccnc1`: “inactive”; `NC(N)=NC(=O)Cc1c(Cl)cccc1Cl`: “inactive”; `Cc1scc2c1N(C(=O)CN1CCN(C)CC1)c1ccccc1NC2=O`: “inactive”.
Next, `C[C@]12CCC(=O)C=C1CC[C@@H]1[C@@H]2CC[C@@]2(C)[C@H]1CC[C@]2(O)C(=O)CO`: “inactive”; `CN(C)CCOC(=O)COc1ccc(Cl)cc1`: “inactive”; `C[C@]12C=CC(=O)C=C1CC[C@H]1[C@@H]3C[C@@H](O)[C@](O)(C(=O)CO)[C@@]3(C)C[C@H](O)[C@@]12F`: “inactive”.
For `CN(C)CCN(Cc1cccs1)c1ccccn1`, the Potency result is “inactive”.
On to `COCC(=O)O[C@]1(CCN(C)CCCc2nc3ccccc3[nH]2)CCc2cc(F)ccc2[C@@H]1C(C)C`, for which the Potency entry is “inactive”.
Next, `CCN(Cc1ccncc1)C(=O)C(CO)c1ccccc1` (stereo not given): “inactive”; `CC(C)COCC(CN(Cc1ccccc1)c1ccccc1)N1CCCC1` (stereo not given): “inactive”.
Next, `NC(=O)N1c2ccccc2C=Cc2ccccc21`: “inactive”.
In the case of `CCOC(=O)c1cnc2c(cnn2CC)c1NN=C(C)C` it was “inactive”.
As to `CCCN(CCC)C(=O)C(CCC(=O)O)NC(=O)c1ccccc1` (stereo not given), the Potency entry was “inactive”.
For the compound `C[n+]1cc2c3c(ccc2c2ccc4cc5c(cc4c21)OCO5)OCO3`, the Potency entry is “inactive”.
In the case of `CN1CCN(CC(=O)N2c3ccccc3C(=O)Nc3cccnc32)CC1` it was “inactive”; in that of `O=C1CC2(CCCC2)CC(=O)N1CCCCN1CCN(c2ncccn2)CC1`, “inactive”; in that of `CCn1nc(C(=O)O)c(=O)c2cc3c(cc21)OCO3`, “inactive”.
Next, `C[N+](C)(C)CCOC(N)=O`: “inactive”.
Next, `CN(C)C(=O)Oc1cccc([N+](C)(C)C)c1`: “inactive”; `CC(N=C(NC#N)Nc1ccncc1)C(C)(C)C` (stereo not given): “inactive”.
